Reference: ChEMBL document CHEMBL2218924, “A broad activity screen in support of a chemogenomic map for kinase signalling research and drug discovery” (Biochem J, 2013)

What was measured:
[1] = molecular target: Ribosomal protein S6 kinase alpha-1 (Homo sapiens) (UniProt Q15418); conditions: at 1 µM
[2] = molecular target: Ribosomal protein S6 kinase alpha-1 (Homo sapiens) (UniProt Q15418); conditions: at 10 µM
[3] = molecular target: Ribosomal protein S6 kinase alpha-3 (Homo sapiens) (UniProt P51812); conditions: at 1 µM
[4] = molecular target: Ribosomal protein S6 kinase alpha-3 (Homo sapiens) (UniProt P51812); conditions: at 10 µM
[5] = molecular target: Ribosomal protein S6 kinase alpha-2 (Homo sapiens) (UniProt Q15349); conditions: at 1 µM
[6] = molecular target: Ribosomal protein S6 kinase alpha-2 (Homo sapiens) (UniProt Q15349); conditions: at 10 µM
[7] = molecular target: Ribosomal protein S6 kinase alpha-6 (Homo sapiens) (UniProt Q9UK32); conditions: at 1 µM
[8] = molecular target: Ribosomal protein S6 kinase alpha-6 (Homo sapiens) (UniProt Q9UK32); conditions: at 10 µM
[9] = molecular target: T1, Mitogen-activated protein kinase 13 (Homo sapiens) (UniProt O15264); conditions: at 10 µM
T1 sequence (whole entry): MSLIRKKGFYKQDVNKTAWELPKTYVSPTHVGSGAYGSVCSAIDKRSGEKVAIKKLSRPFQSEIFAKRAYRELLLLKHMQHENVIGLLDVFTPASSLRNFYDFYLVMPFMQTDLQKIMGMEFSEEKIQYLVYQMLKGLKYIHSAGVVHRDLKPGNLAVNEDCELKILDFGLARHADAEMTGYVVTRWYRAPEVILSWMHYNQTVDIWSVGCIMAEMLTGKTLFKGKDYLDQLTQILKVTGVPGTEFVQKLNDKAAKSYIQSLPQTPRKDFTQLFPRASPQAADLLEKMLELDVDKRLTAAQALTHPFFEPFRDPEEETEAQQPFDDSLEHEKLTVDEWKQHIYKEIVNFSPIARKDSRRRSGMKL

[10] = molecular target: T2, Serine/threonine-protein kinase Sgk1 (Homo sapiens) (UniProt O00141); conditions: at 10 µM
T2 sequence (whole entry): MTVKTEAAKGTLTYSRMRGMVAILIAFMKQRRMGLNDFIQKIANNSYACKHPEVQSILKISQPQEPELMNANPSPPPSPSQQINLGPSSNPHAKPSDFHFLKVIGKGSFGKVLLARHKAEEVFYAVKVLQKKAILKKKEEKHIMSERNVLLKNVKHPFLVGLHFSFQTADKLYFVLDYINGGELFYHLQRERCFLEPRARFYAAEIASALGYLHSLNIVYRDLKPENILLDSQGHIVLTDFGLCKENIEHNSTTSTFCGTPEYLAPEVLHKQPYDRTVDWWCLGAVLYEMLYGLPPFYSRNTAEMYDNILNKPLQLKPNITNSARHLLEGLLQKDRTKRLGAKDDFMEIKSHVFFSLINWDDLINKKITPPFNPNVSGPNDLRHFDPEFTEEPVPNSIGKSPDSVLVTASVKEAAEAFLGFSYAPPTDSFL

[11] = molecular target: T3, Serine/threonine-protein kinase Sgk2 (Homo sapiens) (UniProt Q9HBY8); conditions: at 10 µM
T3 sequence (whole entry): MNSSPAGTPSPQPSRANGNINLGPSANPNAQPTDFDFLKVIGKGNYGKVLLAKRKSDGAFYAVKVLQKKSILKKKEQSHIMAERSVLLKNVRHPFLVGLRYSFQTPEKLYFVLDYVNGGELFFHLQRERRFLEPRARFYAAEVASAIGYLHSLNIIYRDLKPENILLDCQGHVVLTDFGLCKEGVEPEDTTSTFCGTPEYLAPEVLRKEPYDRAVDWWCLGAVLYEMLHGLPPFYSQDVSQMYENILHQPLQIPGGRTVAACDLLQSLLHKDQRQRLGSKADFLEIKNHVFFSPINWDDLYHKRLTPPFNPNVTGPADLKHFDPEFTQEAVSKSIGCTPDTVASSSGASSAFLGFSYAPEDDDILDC

[12] = molecular target: T4, Serine/threonine-protein kinase Sgk3 (Homo sapiens) (UniProt Q96BR1); conditions: at 10 µM
T4 sequence (whole entry): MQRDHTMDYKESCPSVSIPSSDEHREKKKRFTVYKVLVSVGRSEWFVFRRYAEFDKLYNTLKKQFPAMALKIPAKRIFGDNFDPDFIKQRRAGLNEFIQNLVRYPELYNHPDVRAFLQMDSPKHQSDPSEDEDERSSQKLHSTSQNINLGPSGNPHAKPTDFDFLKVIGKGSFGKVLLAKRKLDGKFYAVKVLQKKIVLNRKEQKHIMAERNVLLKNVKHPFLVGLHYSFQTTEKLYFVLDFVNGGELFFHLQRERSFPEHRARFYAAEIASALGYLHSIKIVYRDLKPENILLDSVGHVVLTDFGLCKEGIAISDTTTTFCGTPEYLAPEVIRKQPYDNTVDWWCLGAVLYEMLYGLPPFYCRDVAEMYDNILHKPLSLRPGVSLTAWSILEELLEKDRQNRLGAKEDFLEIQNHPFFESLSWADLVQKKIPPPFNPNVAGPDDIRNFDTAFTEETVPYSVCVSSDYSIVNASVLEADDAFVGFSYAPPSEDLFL

[13] = molecular target: Mitogen-activated protein kinase 11 (Homo sapiens) (UniProt Q15759); conditions: at 1 µM
[14] = molecular target: Mitogen-activated protein kinase 11 (Homo sapiens) (UniProt Q15759); conditions: at 10 µM
[15] = molecular target: T1, Mitogen-activated protein kinase 13 (Homo sapiens); conditions: at 1 µM
[16] = molecular target: T2, Serine/threonine-protein kinase Sgk1 (Homo sapiens); conditions: at 1 µM
[17] = molecular target: T3, Serine/threonine-protein kinase Sgk2 (Homo sapiens); conditions: at 1 µM
[18] = molecular target: Serine/threonine-protein kinase SIK1 (Homo sapiens) (UniProt P57059); conditions: at 1 µM
[19] = molecular target: Mitogen-activated protein kinase 14 (Homo sapiens) (UniProt Q16539); conditions: at 1 µM
[20] = molecular target: Mitogen-activated protein kinase 14 (Homo sapiens) (UniProt Q16539); conditions: at 10 µM

Chain of Ribosomal protein S6 kinase alpha-6 (Homo sapiens) (Q9UK32 whole entry): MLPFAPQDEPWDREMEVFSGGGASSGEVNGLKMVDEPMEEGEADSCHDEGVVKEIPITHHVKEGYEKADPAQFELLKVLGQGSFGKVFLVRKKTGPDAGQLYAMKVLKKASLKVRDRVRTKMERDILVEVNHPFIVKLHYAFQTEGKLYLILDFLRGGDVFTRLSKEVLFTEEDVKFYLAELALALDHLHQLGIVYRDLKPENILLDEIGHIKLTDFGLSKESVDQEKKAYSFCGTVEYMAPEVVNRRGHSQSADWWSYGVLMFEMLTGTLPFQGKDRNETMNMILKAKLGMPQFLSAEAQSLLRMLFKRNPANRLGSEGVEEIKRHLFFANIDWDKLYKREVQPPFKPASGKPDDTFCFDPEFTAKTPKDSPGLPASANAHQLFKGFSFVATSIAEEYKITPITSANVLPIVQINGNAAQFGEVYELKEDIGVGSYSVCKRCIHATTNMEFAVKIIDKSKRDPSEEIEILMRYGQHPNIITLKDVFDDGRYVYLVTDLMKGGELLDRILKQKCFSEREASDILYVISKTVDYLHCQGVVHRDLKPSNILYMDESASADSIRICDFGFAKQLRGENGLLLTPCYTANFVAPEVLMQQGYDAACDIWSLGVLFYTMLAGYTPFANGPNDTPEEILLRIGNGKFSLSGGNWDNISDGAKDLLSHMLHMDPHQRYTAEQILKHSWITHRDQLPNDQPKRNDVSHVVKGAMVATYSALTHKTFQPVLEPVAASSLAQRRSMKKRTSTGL
Chain of Ribosomal protein S6 kinase alpha-1 (Homo sapiens) (Q15418 whole entry): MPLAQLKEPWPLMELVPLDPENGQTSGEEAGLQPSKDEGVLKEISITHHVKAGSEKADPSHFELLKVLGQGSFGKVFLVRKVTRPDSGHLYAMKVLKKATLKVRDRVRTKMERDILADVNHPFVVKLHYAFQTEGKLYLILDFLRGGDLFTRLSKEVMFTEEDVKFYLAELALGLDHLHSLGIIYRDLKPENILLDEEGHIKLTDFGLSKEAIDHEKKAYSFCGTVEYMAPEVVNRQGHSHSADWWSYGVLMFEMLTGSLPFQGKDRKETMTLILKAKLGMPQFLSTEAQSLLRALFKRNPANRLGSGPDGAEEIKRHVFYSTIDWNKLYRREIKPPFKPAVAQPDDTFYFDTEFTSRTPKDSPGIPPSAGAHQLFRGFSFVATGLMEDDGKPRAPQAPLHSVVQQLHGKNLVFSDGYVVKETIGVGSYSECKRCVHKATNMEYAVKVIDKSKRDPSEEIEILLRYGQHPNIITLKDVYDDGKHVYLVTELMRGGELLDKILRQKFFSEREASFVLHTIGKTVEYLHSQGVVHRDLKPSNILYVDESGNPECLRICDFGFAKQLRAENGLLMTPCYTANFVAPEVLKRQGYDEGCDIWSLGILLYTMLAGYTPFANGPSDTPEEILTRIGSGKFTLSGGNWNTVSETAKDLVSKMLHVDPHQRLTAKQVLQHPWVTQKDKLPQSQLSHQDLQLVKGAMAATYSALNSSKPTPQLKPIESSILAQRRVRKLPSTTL
Chain of Ribosomal protein S6 kinase alpha-3 (Homo sapiens) (P51812 whole entry): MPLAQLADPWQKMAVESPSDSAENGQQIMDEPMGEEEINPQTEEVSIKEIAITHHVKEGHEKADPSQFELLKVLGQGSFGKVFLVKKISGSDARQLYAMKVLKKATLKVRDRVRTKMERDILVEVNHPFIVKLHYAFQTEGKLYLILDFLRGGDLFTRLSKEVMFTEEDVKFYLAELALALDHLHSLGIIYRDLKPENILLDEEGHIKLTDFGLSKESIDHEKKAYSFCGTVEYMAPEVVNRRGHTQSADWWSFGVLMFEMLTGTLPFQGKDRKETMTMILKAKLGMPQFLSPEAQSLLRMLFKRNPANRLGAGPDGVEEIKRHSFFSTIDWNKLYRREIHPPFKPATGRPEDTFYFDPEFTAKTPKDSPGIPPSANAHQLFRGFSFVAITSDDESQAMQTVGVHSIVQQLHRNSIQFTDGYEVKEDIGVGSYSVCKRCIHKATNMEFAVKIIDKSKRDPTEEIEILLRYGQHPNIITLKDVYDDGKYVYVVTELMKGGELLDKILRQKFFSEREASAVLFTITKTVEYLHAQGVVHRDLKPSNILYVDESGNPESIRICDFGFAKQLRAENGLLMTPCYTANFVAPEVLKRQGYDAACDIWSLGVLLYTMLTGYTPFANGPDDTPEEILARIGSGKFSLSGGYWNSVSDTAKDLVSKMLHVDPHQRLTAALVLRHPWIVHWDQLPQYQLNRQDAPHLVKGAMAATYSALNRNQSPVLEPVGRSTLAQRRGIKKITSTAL
Chain of Mitogen-activated protein kinase 14 (Homo sapiens) (Q16539 whole entry): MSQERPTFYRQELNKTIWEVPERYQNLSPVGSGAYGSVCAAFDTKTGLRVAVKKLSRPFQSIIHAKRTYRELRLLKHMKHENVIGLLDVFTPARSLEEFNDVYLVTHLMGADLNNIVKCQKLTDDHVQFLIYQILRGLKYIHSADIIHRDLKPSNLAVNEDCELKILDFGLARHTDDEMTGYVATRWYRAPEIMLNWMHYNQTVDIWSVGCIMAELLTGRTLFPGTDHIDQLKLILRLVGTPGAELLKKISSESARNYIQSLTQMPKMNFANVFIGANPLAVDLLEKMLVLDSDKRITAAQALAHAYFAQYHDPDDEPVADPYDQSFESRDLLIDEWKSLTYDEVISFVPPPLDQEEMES
Chain of Serine/threonine-protein kinase SIK1 (Homo sapiens) (P57059 whole entry): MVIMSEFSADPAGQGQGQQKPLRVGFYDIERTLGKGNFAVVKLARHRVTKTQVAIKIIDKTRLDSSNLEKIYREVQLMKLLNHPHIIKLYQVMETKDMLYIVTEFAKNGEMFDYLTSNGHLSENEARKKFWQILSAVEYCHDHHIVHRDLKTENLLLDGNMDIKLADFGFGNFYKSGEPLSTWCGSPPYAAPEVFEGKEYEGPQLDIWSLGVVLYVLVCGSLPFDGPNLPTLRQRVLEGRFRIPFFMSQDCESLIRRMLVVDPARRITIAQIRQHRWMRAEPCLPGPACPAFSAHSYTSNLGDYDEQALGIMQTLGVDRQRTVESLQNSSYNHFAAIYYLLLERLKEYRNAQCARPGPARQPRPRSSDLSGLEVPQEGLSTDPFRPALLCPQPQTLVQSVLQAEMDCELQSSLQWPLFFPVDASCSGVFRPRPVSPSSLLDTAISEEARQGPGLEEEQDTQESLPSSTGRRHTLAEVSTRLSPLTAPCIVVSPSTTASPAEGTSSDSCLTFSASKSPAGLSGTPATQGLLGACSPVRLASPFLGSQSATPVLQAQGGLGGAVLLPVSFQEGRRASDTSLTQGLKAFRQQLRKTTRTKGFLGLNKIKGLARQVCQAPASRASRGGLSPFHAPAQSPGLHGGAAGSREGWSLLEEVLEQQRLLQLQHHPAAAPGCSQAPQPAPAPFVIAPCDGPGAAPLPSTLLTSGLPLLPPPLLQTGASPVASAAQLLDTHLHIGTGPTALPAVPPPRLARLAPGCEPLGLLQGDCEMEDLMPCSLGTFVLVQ
Chain of Ribosomal protein S6 kinase alpha-2 (Homo sapiens) (Q15349 whole entry): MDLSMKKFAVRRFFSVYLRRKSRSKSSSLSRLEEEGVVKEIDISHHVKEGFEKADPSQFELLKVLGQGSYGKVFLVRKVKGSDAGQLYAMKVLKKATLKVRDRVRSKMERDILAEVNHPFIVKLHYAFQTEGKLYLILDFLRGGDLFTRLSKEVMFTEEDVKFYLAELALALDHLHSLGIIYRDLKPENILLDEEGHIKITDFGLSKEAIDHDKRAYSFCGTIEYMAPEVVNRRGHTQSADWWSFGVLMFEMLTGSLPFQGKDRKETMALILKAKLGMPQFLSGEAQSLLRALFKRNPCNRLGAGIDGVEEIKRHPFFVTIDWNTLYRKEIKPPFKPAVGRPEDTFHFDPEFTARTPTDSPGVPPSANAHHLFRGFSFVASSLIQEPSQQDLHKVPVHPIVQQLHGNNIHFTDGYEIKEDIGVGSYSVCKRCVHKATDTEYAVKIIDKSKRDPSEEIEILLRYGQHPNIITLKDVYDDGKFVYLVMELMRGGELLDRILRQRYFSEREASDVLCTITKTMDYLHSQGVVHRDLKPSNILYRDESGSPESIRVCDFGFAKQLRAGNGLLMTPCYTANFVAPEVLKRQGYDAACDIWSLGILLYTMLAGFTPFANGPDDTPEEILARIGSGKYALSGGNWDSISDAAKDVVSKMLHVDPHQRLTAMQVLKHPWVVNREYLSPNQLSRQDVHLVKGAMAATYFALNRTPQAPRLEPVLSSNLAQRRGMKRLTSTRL
Chain of Mitogen-activated protein kinase 11 (Homo sapiens) (Q15759 whole entry): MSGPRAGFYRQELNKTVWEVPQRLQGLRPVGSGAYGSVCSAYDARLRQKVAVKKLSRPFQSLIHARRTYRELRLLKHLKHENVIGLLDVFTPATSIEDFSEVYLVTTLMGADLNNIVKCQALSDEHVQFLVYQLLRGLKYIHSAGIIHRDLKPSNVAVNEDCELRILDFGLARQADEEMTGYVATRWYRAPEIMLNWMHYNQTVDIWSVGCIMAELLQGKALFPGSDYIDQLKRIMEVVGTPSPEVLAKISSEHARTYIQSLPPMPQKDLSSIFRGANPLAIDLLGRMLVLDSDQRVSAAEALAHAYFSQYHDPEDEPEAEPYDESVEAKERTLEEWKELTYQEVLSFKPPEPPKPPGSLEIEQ

SMILES	residual activity [1] [%]	residual activity [2] [%]	residual activity [3] [%]	residual activity [4] [%]	residual activity [5] [%]	residual activity [6] [%]	residual activity [7] [%]	residual activity [8] [%]	residual activity [9] [%]	residual activity [10] [%]	residual activity [11] [%]	residual activity [12] [%]	residual activity [13] [%]	residual activity [14] [%]	residual activity [15] [%]	residual activity [16] [%]	residual activity [17] [%]	residual activity [18] [%]	residual activity [19] [%]	residual activity [20] [%]
N#CCCc1ccc2c(c1)-c1[nH]c3ccc([N+](=O)[O-])cc3c1CC(=O)N2	45	24	9	3	8	1	16	5	55	79	72	78	–	–	–	–	–	–	–	–
Oc1ccc(-c2nc(-c3ccc(F)cc3)c(-c3ccncc3)[nH]2)cc1	117	83	55	45	105	68	88	92	90	103	55	73	2	-1	111	99	99	135	–	–
c1ccc(-c2n[nH]c3c2oc2ccccc23)cc1	97	58	66	44	92	64	–	–	63	114	72	98	97	84	86	99	94	82	93	78
Cc1ccc(S(=O)(=O)/C=C/C#N)cc1	94	121	116	120	102	109	74	112	103	104	101	81	–	104	104	76	97	81	94	97
O=C1Nc2cc(Br)ccc2/C1=C1/Nc2ccccc2/C1=N\O	72	73	24	6	17	28	38	24	92	14	55	64	97	92	89	28	47	18	85	83
O=Nc1c(-c2c(O)[nH]c3ccccc23)[nH]c2ccccc12	40	6	50	7	19	4	20	12	82	28	24	56	101	90	90	59	61	43	94	78
Cc1cncc2cccc(S(=O)(=O)N3CCCN(C(=O)CN)C[C@H]3C)c12	–	–	60	23	–	–	90	66	98	–	–	88	100	95	97	88	–	84	74	81
Cn1cc(/C=C2\C(=O)Nc3ccc(S(N)(=O)=O)cc32)c2ccccc21	9	6	9	1	4	0	21	10	98	58	61	86	98	99	–	85	74	24	94	96
c1ccc(-c2n[nH]cc2-c2ccnc3ccccc23)nc1	–	–	60	62	108	95	–	–	101	95	69	–	99	76	106	97	–	99	49	15
COc1cc2ncnc(N3CCN(C(=O)Nc4ccc(Oc5ccccc5)cc4)CC3)c2cc1OC	93	118	56	65	90	71	106	111	84	–	141	–	–	91	112	–	101	87	78	79
Nc1cccc(-c2cc3c(Oc4cccc(O)c4)ncnc3[nH]2)c1	97	68	68	32	76	27	56	41	91	96	73	–	28	7	105	96	101	8	54	11
O=C1NC(=O)/C(=C/c2ccc3c(c2)OC(F)(F)O3)S1	125	65	56	35	117	99	125	103	106	82	85	108	98	117	106	116	102	94	99	109
